# APP 5'UTR act: APP 5'UTR luciferase reporter activation; SH-SY5Y APP 5'UTR luciferase reporter, luminescence; zero percent = DMSO vehicle wells; activation, % at 2 µM; actives 1% (n = 190,000);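 active = activation above a set limit, based on mean plus 3 SD of controls, cut at about 140% in these data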
# Wee1 degr inh: human Wee1 degradation inhibition, primary screen; P30291; reporter increase, % at 5 µM; HeLa Luc-Wee1K328M stability, luciferase luminescence; 100% = proteasome inhibitor MG132 effect; actives 1.2% (n = 220,000);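 active = activation above the mean of all tested compounds plus 3 SD, set per screening run, cut at about 8.8% in these data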;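 also: cells exposed to compound for 20 h before luminescence read; 0% = DMSO alone and 100% = MG132 at 30 µM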
# Target sequence (P30291 whole entry K328M): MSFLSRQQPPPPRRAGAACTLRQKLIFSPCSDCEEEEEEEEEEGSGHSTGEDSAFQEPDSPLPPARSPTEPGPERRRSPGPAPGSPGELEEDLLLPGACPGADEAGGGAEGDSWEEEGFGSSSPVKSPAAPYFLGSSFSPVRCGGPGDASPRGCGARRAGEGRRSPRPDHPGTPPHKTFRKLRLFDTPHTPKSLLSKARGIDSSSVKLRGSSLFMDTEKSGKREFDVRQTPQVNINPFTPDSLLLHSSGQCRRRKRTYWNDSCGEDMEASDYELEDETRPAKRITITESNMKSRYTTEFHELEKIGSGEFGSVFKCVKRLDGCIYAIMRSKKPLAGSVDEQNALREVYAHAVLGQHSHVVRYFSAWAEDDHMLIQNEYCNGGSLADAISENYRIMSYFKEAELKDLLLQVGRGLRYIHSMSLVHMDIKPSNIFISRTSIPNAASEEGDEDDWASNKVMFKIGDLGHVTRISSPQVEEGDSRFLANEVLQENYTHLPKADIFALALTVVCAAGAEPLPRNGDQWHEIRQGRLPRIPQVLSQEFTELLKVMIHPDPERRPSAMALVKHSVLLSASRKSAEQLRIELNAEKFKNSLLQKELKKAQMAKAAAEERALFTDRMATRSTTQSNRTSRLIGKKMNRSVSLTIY
# APP transl inh: APP translation inhibition | actives 0.82% (n = 190,000) | SH-SY5Y APP 5'UTR-luciferase reporter, luminescence | inhibition, % at 2 µM | AID 1285;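 active = inhibition above a set limit, derived from the sample mean plus 3 SD, cut at about 45% in these data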
# STAT1 activator: STAT1 signaling activation; NIH 3T3 STAT1-luciferase reporter, IFN-gamma, luminescence; 100% = IFN-gamma alone, no compound; activation (% of control), % at 5.5 µM; actives 2.6% (n = 200,000);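 active = activation above the screen-wide mean activation plus 3 SD, cut at about 130% in these data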;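 also: raw ratio to IFN-gamma control signal so 100% means no change and 0% no light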
# Hsp70 activator: Hsp70 transcriptional activation, primary screen | HeLa Hsp70 promoter luciferase reporter, luminescence; scaled: vehicle 0, proteasome-inhibitor control 100% | activation, % at 10 µM | actives 0.04% (n = 200,000);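 active = activation above the mean across all tested compounds plus 3 SD, cutoff set per campaign, cut at about 5.5% in these data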;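 also: 100% = MG132 at 30 µM as the positive control and 0% = DMSO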
# NF-kB expr up: compounds increasing NF-kB expression in human neuronal cells. fold change at 12.5 µM. actives 1.6% (n = 190,000). NF-kB reporter expression; active compounds read high; in the data active = fold change above about 3.3
# Active calls of the source: *; . = no result given. Rows were chosen to be rich in hits. Some 4.8% of all compounds tested hit in one or more screens of this group.
SMILES,APP 5'UTR act,Wee1 degr inh,APP transl inh,STAT1 activator,Hsp70 activator,NF-kB expr up
CC(O)CNc1ccc([N+](=O)[O-])cc1S(=O)(=O)N1CCOCC1 (configuration not stated),-2,-1,2,102,0,0.9
O=C1c2c(O)cc(O)cc2O[C@@]12c1c(cc(O)c3c1O[C@H](c1ccc(O)cc1)[C@@H](O)C3)O[C@@H]2c1ccc(O)cc1,-7,2,7,98,0,0.92
O=c1cc(-c2ccc3c(c2)OCCO3)oc2ccc(Cl)cc12,214*,2,-214,142*,0,7.2*
CC(=O)c1cccc(NC(=O)c2ccc(C(=O)Nc3cccc(C(C)=O)c3)nc2)c1,-4,-3,4,97,0,0.81
CCOc1ccccc1NC(=O)CCS(=O)(=O)c1cccc2nonc12,1,-2,-1,93,1,0.97
O=C(Nc1nccs1)c1sc2ccccc2c1Cl,234*,4,-234,106,0,7*
CC(C)[C@@H](N)C(=O)N/N=C/c1ccc2ncccc2c1,.,18*,.,.,.,.
Cc1ccc(C(=O)Cn2ncsc2=N)cc1,17,-2,-17,130*,1,2.2
Cc1ccc(NC(=O)NNC(=O)c2ccccc2)cc1,-1,3,1,104,0,1.3
COc1ccc(/C(O)=C2/C(=O)C(=O)N(CCN3CCOCC3)C2c2ccccn2)cc1 (configuration not stated),-16,0,16,143*,0,1.3
O=C(c1cc(-c2ccc(F)cc2)on1)N1CCCC1,80,2,-80,121,0,3.5*
COC(=O)c1ccc(OCCN2CCCCCC2)cc1,12,5,-12,96,0,1.1
O=C(O)c1ccc(Nc2nc(-c3ccccc3)cs2)cc1,126,0,-126,145*,0,4.7*
O=C(c1cc(-c2cccc(O)c2)on1)N1CCCCC1,196*,6,-196,85,0,6*
COc1c(C)cccc1C(=O)Nc1ccc(N2CCN(S(C)(=O)=O)CC2)cc1,35,-3,-35,145*,0,2
O=C(O)c1cccc(-n2cccc2/C=C2/NC(=O)N(c3cccc(Cl)c3)C2=O)c1,.,3,.,.,.,.
CCOc1ccc(N(CC(=O)Nc2c(C)n(C)n(-c3ccccc3)c2=O)S(=O)(=O)c2ccccc2)cc1,8,11*,-8,101,1,0.95
CC(C)CC(NC(N)=O)C(=O)NCCc1ccc(Cl)cc1 (configuration not stated),-2,11*,2,98,0,1
O=C(CN1C(=O)C2CCCCC2C1=O)OCc1nnc(-c2ccccc2)o1 (configuration not stated),22,-2,-22,97,0,1.1
Cc1cc(NC(=O)c2ccc(-c3ccc(F)c(Cl)c3)o2)no1,34,1,-34,122,0,1.3
Fc1ccc(-n2ncc3c(SCc4cccnc4)ncnc32)cc1,90,-1,-90,118,0,3.4*
Fc1ccc(OCc2nc(-c3ccc(Br)o3)no2)c(F)c1,1,1,-2,105,0,1.6
CCOc1cc(C2NN=C(c3ccccc3)S2)ccc1OCc1ccc(F)cc1 (configuration not stated),97,2,-97,133*,0,4.5*
O=C1N/C(=C/c2ccc(N3CCCC3)cc2)C(=O)N1c1ccccc1,39,-1,-39,131*,0,1.6
O=C(/C=C/c1ccco1)Nc1nc(-c2ccccn2)cs1,14,-2,-14,129*,0,0.76
SMILES,APP 5'UTR act,Wee1 degr inh,APP transl inh,STAT1 activator,Hsp70 activator,NF-kB expr up
Cc1ccc(NC2=Nc3ccccc3CC2)cc1,179*,-1,-179,95,0,3.7*
O=[N+]([O-])c1ccc(-n2ccnc2)cc1,.,3,.,.,.,.
O=C(NCCc1ccccc1)c1cnc2sccn2c1=O,74,7,-74,136*,0,2
CCCCNC(=O)N1CCc2ccccc2C1,9,-4,-9,106,0,1.5
O=C(NC(=S)NCCC1=CCCCC1)c1ccccc1Br,20,-2,-20,106,0,1.7
C=CCn1c(CSCc2ccccc2)nnc1SCC(=O)N1CCN(c2ccccc2)CC1,-14,1,14,98,0,0.76
CC(=O)Nc1ccc(OCC(=O)NCCc2ccccc2)cc1,-6,-2,6,106,0,1.4
CC1CCC/C(=C\Nc2ccc(C(=O)O)cc2)C1=O (configuration not stated),139*,-1,-139,149*,0,3.8*
CN(C)S(=O)(=O)c1ccc(C(=O)NCCOc2ccccc2)cc1,.,6,-104,131*,0,2.8
N#Cc1ccc(/C=C/C(=O)c2ccco2)cc1,6,0,-6,88,0,1.1
O=C1OCC2=C1C(c1ccc(F)cc1)CC(=O)N2c1ccccc1 (configuration not stated),-13,8.9*,13,100,0,0.95
CC(=O)CC(=O)Nc1ccc(Cl)cn1,23,4,-23,102,0,1.1
Cn1nc(-c2ccc(C(=O)Nc3ccc(F)cc3)cc2)c2ccccc2c1=O,-2,-1,2,100,0,1.1
CCCCc1nnc(NC(=O)COC)s1,3,2,-3,100,0,1.7
Cc1cc(C)cc(C(=O)Nc2ccc(N3CCN(S(C)(=O)=O)CC3)cc2)c1,-4,-3,4,98,0,1.1
COc1cc([N+](=O)[O-])cc(/C=N/NC(=O)c2ccc(NC(=O)c3ccc(C)cc3)cc2)c1O,-87,5,87*,95,0,0.95
COC(=O)Cc1c(C(=O)OC)nnn1-c1ccc(OC)cc1,-10,-1,10,92,0,2
Cc1cccc2c1N(C(=O)c1ccco1)C(C)(C)c1ssc(=S)c1-2,14,0,-14,98,0,0.96
Cc1ccc2oc(=O)c3cc(C(=O)NCCN4CCN(C)CC4)sc3c2c1,10,10*,-10,101,0,1.6
Cc1ccc2c(c1)C1CN(C)CCC1N2CC(=O)N(C)c1ccccc1 (configuration not stated),-14,-2,14,94,0,1
CCc1sc(C(=O)N2CCc3ccccc32)cc1C,189*,5,-189,134*,0,8.3*
N#Cc1c(NCCN)nc(NCc2ccccc2)c2c1CCN(Cc1ccccc1)C2,6,1,-6,91,0,.
O=C(NCC1CCCO1)C(=O)N/N=C/c1ccc(O)c(Cl)c1 (configuration not stated),.,4,.,.,.,.
CCN(CC)c1ccc(-c2nn3c(-c4n[nH]c5c4CCC5)nnc3s2)cc1,-96,0,96*,107,0,2.1
c1cnc2c(OCc3cn4cccnc4n3)cccc2c1,23,2,-23,93,0,1.7
C[C@H](C(=O)C=[N+]=[N-])N1C(=O)c2ccccc2C1=O,12,-1,-12,97,0,1
